HT1080 IDH1KD tx: kills HT-1080 cells with IDH1 knockdown; HT-1080 IDH1 knockdown viability, ATP luminescence, 48 h; Potency, µM (top dose mostly 46.1 µM), without a hit: at the highest dose activity, negative = toxicity, usual class: cytotoxic; actives 2% (n = 360,000); AID 686971;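 also: potency is read from the fitted curve at half-maximal effect; 0% = DMSO wells and -100% = cell-free medium wells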
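CellTiter-Glo luminescence after 48 h compound exposure at 37 degrees C of IDH1-knockdown HT-1080 cells in 5% FBS RPMI. %Activity scaled between DMSO wells and cell-free media wells, with curves fitted and assigned curve classes.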
DT40 TDP1 CPT: growth inhibition of DT40 Tdp1-/-;hTDP1 cells with camptothecin (screen for TDP1 inhibitors) | chicken DT40 Tdp1-/-;hTDP1 cells + 20 nM CPT, ATP luminescence, 48 h | Potency, µM (titrated, usually from 46.2 µM), without a hit: at the top dose activity change, negative = growth inhibition, most hits filed as inhibitors | actives 12% (n = 420,000) | AID 686979; also: potency is read from the fitted curve at half-maximal effect; nearly all actives have a fitted effect of over 55% in size
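Chicken DT40 Tdp1-/- cells stably complemented with human TDP1 were seeded at 400 cells/well in medium containing 20 nM camptothecin, exposed to pin-transferred compounds, and grown at 37 °C for at least 48 hr. Viability was read as ATP luminescence.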
IL1B secr inh: blocks inflammasome-driven IL-1 beta release; THP-1 LPS/ATP IL-1B secretion, AlphaLISA, 16 h; hits give low values; activity change, % at 57.5 µM; actives 4.7% (n = 360,000); in the data active = activity change below about -50%; inconclusive = mostly about -30% to -49%
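Secreted IL-1B measured by AlphaLISA bead assay after 16 h compound exposure of THP-1 cells; compounds (final up to 57.5 uM) added 1 h before LPS (250 ng/mL) and ATP (1.25 mM) stimulation; lower signal means less secretion.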
HT1080NT lethal: kills 2HG-producing HT-1080-NT fibrosarcoma cells. actives 1.6% (n = 360,000). AID 686970. Potency, µM (doses to about 46.1 µM), for the others: top-dose activity, negative = less viability, actives largely listed as cytotoxic. HT-1080-NT fibrosarcoma viability, CellTiter-Glo ATP luminescence, 48 h;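 also: NT is the 2HG producing partner of a matched IDH1 knockdown line; potency is read from the fitted curve at half-maximal effect; 0% = DMSO-treated cells and -100% = media-only wells without cells; nearly all actives have a fitted effect of over 55% in size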
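A 48-hour cytotoxicity screen used HT-1080-NT cells plated 2 hours before compound delivery. ATP-based CellTiter-Glo luminescence measured viability, normalized to DMSO and no-cell controls.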
uPA surface inh: inhibitors of cell surface uPA generation | cell surface uPA generation assay, qHTS | Potency, µM (highest dose often 38.3 µM), for the others: at the top dose activity change, negative = inhibition, usual class: inhibitors | actives 0.31% (n = 330,000); active = well fitted inhibition curve with a large enough effect; inconclusive = small, poorly fitted or top-dose-only effect; inactive = no such curve, though single readings can be large or run the other way; tested in mouse RAW 264.7 cells; also: potency is read from the fitted curve at half-maximal effect; nearly all actives have a fitted effect of over 55% in size
DT40 TDP1 no CPT: qHTS for Inhibitors of human tyrosyl-DNA phosphodiesterase 1 (TDP1): qHTS in cells in absence of CPT; DT40 Tdp1-/- hTDP1 cells, no CPT, ATP luminescence, 48 h; Potency, µM (doses to about 46.2 µM), for inactives: top-dose activity change, negative = growth inhibition, actives largely listed as inhibitors; actives 15% (n = 420,000); also: potency is read from the fitted curve at half-maximal effect; nearly all actives have a fitted effect of over 55% in size
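Chicken DT40 Tdp1-/- cells stably complemented with human TDP1 were seeded at 400 cells/well with DMSO in place of 20 nM camptothecin. After compound pinning, cells grew at least 48 hr at 37 °C; viability read by CellTiter-Glo luminescence.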
Starred values were filed as active, the others as inactive; ? = inconclusive; · = no result given; [ ] = remark or other dose. A selection: hits, their analogues and other compounds. The true share with any hit is near 19%. Unless noted, calls follow the shape of the dose curve; as a rule, active = well fitted curve in the direction sought with a large enough effect; inconclusive = small, poorly fitted or top-dose-only effect, or another doubt; inactive = no such curve, though single readings can be large; an effect the other way counts as inactive or inconclusive. Unless noted, % is scaled to controls: 0 for no effect and ±100 for the full control effect.

SMILES	HT1080 IDH1KD tx	DT40 TDP1 CPT	IL1B secr inh	HT1080NT lethal	uPA surface inh	DT40 TDP1 no CPT
CC(=O)Oc1c(-c2ccco2)oc2ccccc2c1=O	?	-18%	-82*	?	-8%	-30%
CCO[C@H]1[C@H](NC(=O)c2cccnc2)c2ccccc2C12CCN(C(=O)c1cc(C)n(C)n1)CC2	·	-8%[9.04 µM]	·	·	·	-10%
Cc1nc2ccc(-c3nc4ccccc4o3)cc2[nH]1	0%	-15%	197	-13%	-10%	?
Cc1ccc(C)c(CN2C(=O)c3ccccc3Sc3ccc(C(=O)NC4CCCC4)cc32)c1	·	4%	·	·	·	?
Clc1ccc(-c2nnc3c4ccccc4nc(N4CCOCC4)n23)cc1Cl	-16%	18µM*	0	-3%	-1%	10µM*
COc1cc2c(NC3CCN(C(C)C)CC3)nc(N3CCCN(C)CC3)nc2cc1OCCCN(C)C	·	3.2µM*	·	·	·	6.3µM*
CCN(CC)S(=O)(=O)c1ccc(C)c(NC(=O)CNc2cccc(S(=O)(=O)N3CCOCC3)c2)c1	4%	-4%	?	5%	-1%	?
Cc1c(Cl)cccc1-n1nnc(-c2nc(-c3ccc4c(c3)OCO4)no2)c1C	·	23µM*	·	·	·	?
Cc1cccc(C(=O)NC(=O)Nc2ccc(-n3nc(C(F)(F)F)cc3C(F)(F)F)cc2)c1	·	-10%	·	·	·	-26%
N#Cc1nc2ccccc2n1OCc1ccccc1	-22%	-1%	?	4%	·	?
CCOC(=O)c1sc2nc(C)[nH]c(=S)c2c1C	-6%	?	26	-7%	0%	21µM*
O=C(OCc1ccccc1)N1CCC2CC1c1cc(-c3cc4ccccc4o3)ccc12 (stereo not drawn)	2%	?	43	12%	·	?
COc1ccc(CNC(=O)c2ccc(-c3c(C)noc3C)c3ccoc23)cc1OC	-9%	?	87	1%	·	?
CN(C)c1ccc(CCc2ccnc3ccccc23)cc1	·	13µM*	·	·	·	14µM*
COc1cc(/C=N/NC(=Nc2ccc(C)cc2)c2nc3ccccc3s2)ccc1O	?	14µM*	-13	?	·	16µM*
O=C(NC1CCN(C(=O)Nc2ccccc2Cl)CC1)c1cccc(F)c1	-13%	?	13	-6%	-1%	?
NC1=NC(=O)/C(=C\c2ccsc2)S1	-10%	-8%	-17	?	2%	3%
Cc1ccc(C[n+]2ccccc2)cc1	-16%	8.2µM*	46	-3%	-25%	9.2µM*
CC[N+](CC)(CC#Cc1ccccc1)CC#Cc1ccccc1	-28%	2.6µM*	-81*	?	-14%	2.1µM*
Cc1nc(N(C)C2CCCCC2)c2nnn(Cc3ccc(F)cc3)c2n1	12%	?	2	15%	·	?
CCCCCCSc1cc(-c2nc3ccc(Cl)cn3c2NCCCC)ccc1OC	14%	?	0	4%	-11%	?
CC1(C(=O)NS(=O)(=O)C2CC2)CCCN(C(=O)/C=C/c2ccccc2)C1 (stereo not drawn)	20%	?	23	13%	·	15µM*
Fc1ccc(-c2cn3ccccc3n2)cc1	-2%	-5%	18	-5%	10µM*	-28%
CCOc1cccc(/C=N/Nc2nc(N3CCCC3)nc(N3CCCC3)n2)c1O	2%	16µM*	-108*	24%	6%	13µM*
Cc1nc(CC(=O)Nc2ccc(N(C)C)cc2)cs1	·	-6%	·	·	·	1%
SMILES	HT1080 IDH1KD tx	DT40 TDP1 CPT	IL1B secr inh	HT1080NT lethal	uPA surface inh	DT40 TDP1 no CPT
Cc1ccc(NC(=O)CSc2nnc(-c3nnn(-c4ccc(F)cc4)c3C)o2)cc1Br	·	?	·	·	·	-13%
CCOc1ccc(C(=O)Nc2cccc(-c3ccc(N4CCOCC4)nn3)c2)cc1OCC	4%	?	-6	5%	-10%	10µM*
Cc1cccc2c1-c1sc(C(=O)Nc3ccccc3N3CCN(C)CC3)cc1CO2	-30%	18µM*	-93*	?	2%	18µM*
CCOC(=O)[C@H]1[C@H]2COc3ccc(C)cc3[C@@H]2N2C(=O)CN(Cc3ccc(Cl)cc3)C(=O)[C@@]12C	5%	-26%	23	-1%	15%	2%
CN1CCN(Cc2nc3ccccc3c(=O)n2Cc2nc(-c3ccc4ccccc4c3)cs2)CC1	3.7µM*	4.6µM*	-95*	5.8µM*	1%	2.3µM*
Cc1ccc2c(c1)c(N=NC(N)=S)c(O)n2Cc1ccccc1	2%	4.1µM*	22	1%	-3%	3.3µM*
O=C(CSc1nc2ccccc2nc1Cc1ccc(Cl)cc1)N1CCN(c2ccccc2)CC1	·	-9%	·	·	·	?
Cc1[nH]nc(-c2ccc(OCc3cnn(-c4ccccc4)c3)cc2O)c1Oc1ccccc1F	?	?	27	?	7%	21µM*
CCOc1ncccc1C(=O)OCC(=O)Nc1ccc(C(N)=O)cc1	10%	8%	0	12%	3%	3%
COc1ccc(C(C(=O)NC2CCCCC2)N(C(=O)CCl)c2ccc(OC)cc2)cc1 (stereo not drawn)	1.2µM*	1.8µM*	-90*	1.6µM*	-7%	1.5µM*
COc1cc(-c2coc3c(C(=O)Nc4ccc(C(C)C)cc4)cccc23)ccc1O	21µM*	?	14	?	·	21µM*
CCOC(=O)c1sc2nc3c(SCCC#N)cc(C(=O)c4cc(F)ccc4O)cn3c(=O)c2c1C	3%	?	2	7%	3%	?
CN(C)CCCN(C(=O)c1ccc(S(=O)(=O)N(C)C)cc1)c1nc2cc3c(cc2s1)OCO3	-12%	?	-24	-18%	-8%	?
O=C(Cc1ccc(F)cc1)NC1CCCCCC1	21%	?	-1	1%	2%	-1%
